Several values for one entry are separate records, joined by “and”; a condition that tells them apart may be missing. Equal entries are not always repeated. Values without a mark were called inactive. Inconclusive results are not listed. A call without a number means that no potency is given here. Activity calls are given as the source filed them. Unless noted, the call rests on the fitted dose curve; in most records, active means well fitted curve in the direction sought with a large enough effect; inconclusive means small, poorly fitted or top-dose-only effect, or another doubt; inactive means no such curve, though single readings can be large; an effect the other way counts as inactive or inconclusive.
How the values were obtained:
SKOV3 = experiment: Primary qHTS to identify gynecologic anti-cancer compounds using libraries of approved drugs and bioactive compounds (AID 1345084); conditions: Gynecologic cancer cell panel viability, ATPlite luminescence, 48 h; series mostly up to 57.5 µM; further: nearly all actives have a fitted effect of over 55% in size; further: potency means the concentration at half of the fitted maximal effect
Method in brief: (§1)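 Cell viability after 48 h drug treatment, ATPlite luminescence readout; five doses.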

Tov-21-G = experiment: as above; conditions: Gynecologic cancer cell panel viability, ATPlite luminescence, 48 h; series mostly up to 57.5 µM
Method in brief: as §1

[1] = qHTS assay for small molecule activators of the human pregnane X receptor (PXR) signaling pathway (AID 720659; call rule not given here)
Tov112D = experiment: Primary qHTS to identify gynecologic anti-cancer compounds using libraries of approved drugs and bioactive compounds (AID 1345084); conditions: Gynecologic cancer cell panel viability, ATPlite luminescence, 48 h; series mostly up to 57.5 µM; further: nearly all actives have a fitted effect of over 55% in size; further: potency means the concentration at half of the fitted maximal effect
Method in brief: as §1

[2] = Drug repurposing screens with cells derived from glioblastoma tumor samples (AID 1345199); conditions: GBM patient neurospheres viability, ATP luminescence, 48 h; Potency: tumour line A unless noted; series mostly up to 45.9 µM; further: nearly all actives have a fitted effect of over 40% in size
Method in brief: (§2)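 Primary testing used CD133+ neurospheres from four GBM patients, seven concentrations, 48 h exposure and ATP-based viability; confirmation added three slower-growing patient lines.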

astro = experiment: as above; conditions: viability, ATP luminescence, 48 h; series mostly up to 45.9 µM
Method in brief: as §2

[3] = target: Nuclear receptor subfamily 1 group I member 2 (Rattus norvegicus) (UniProt Q9R1A7); experiment: qHTS assay for small molecule activators of the rat pregnane X receptor (rPXR) signaling pathway (AID 651751; call rule not given here); conditions: rPXR reporter cells, luciferase (One-Glo), 24 h
Chain of Nuclear receptor subfamily 1 group I member 2 (Rattus norvegicus) (Q9R1A7 whole entry, looked up): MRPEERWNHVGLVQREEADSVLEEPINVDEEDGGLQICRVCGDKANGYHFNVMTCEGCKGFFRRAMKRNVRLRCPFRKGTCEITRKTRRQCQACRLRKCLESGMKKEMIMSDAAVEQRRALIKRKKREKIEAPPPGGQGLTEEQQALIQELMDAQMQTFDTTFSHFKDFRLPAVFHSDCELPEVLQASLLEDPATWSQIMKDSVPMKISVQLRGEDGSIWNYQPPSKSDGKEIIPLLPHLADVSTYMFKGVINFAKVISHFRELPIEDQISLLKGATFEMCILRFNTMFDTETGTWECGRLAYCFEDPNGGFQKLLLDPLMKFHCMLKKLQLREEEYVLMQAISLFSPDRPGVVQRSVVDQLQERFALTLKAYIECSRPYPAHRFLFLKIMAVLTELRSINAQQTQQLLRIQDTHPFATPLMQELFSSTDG

Row | Compound | Potency (SKOV3) | Potency (Tov-21-G) | outcome [1] | Potency (Tov112D) | Potency [2] | Potency (astro) | max response [3]
1 | CCCCCCCCCCCCCCCC[N+](C)(C)C | 28.2 µM (active) | 7.94 µM (active) | inactive | – | – | – | –
2 | Cc1cc(O)ccc1Cl | inactive | inactive | inactive | inactive | inactive | inactive | -6.09%
3 | O=S(=O)(c1ccc(Cl)cc1)c1ccc(Cl)cc1 | – | inactive | – | inactive | inactive | inactive | –
4 | CC(N[C@H]1C[C@H]1c1ccccc1)c1ccc2c(c1)OCCO2 (stereo not given in full) | – | inactive | – | inactive | – | – | –
5 | c1cc2ccc3cccc4ccc(c1)c2c34 | inactive | inactive | inactive | – | inactive | – | 6.39% and 2.28%
6 | O=C(N[C@@H](COc1ccc2[nH]c(=O)[nH]c2c1)c1ccccc1)c1cccn(Cc2ccc(F)c(F)c2)c1=O | – | inactive | – | inactive | – | – | –
7 | CC1(C)CC/C(=C/c2ccc(Cl)cc2)C1(O)Cn1cncn1 (stereo not given) | inactive | inactive | – | inactive | – | inactive | –
8 | Oc1ccc2c3c1O[C@H]1[C@@H](O)C=C[C@H]4[C@@H](C2)NCC[C@@]341 | inactive | inactive | – | inactive | inactive | inactive | –
9 | CC(C)N(CCNC(=O)CN1CCCC1=O)C(C)C | – | inactive | – | inactive | – | – | –
10 | S=C(SSC(=S)N1CCCCC1)N1CCCCC1 | 3.98 µM (active) | – | – | 14.1 µM (active) | inactive | inactive | –
11 | Fc1cc(Br)ccc1CBr | – | inactive | – | inactive | – | – | –
12 | CCCCCCCCc1ccc(O)cc1 | inactive | – | – | inactive | inactive | inactive | 3.32% and -2.12%
13 | CC(C)(C)NC[C@H](O)c1ccc(O)cc1Cl | – | inactive | – | inactive | inactive | inactive | –
14 | CCCCCCCCCC(CC)c1ccc(S(=O)(=O)O)cc1 (stereo not given) | – | inactive | – | inactive | inactive | inactive | 0.683% and -5.48%
15 | Nc1ccc(Sc2ccc(N)cc2)cc1 | inactive | inactive | – | inactive | – | – | 10.3% and 6.87%
16 | O=[N+]([O-])c1c2ccccc2cc2ccccc12 | – | inactive | – | inactive | – | – | –
17 | CS(=O)(=O)c1ccc(C(=O)C2C(=O)CCCC2=O)c([N+](=O)[O-])c1 | inactive | inactive | – | inactive | inactive | – | 1.13%
18 | O=C(O)COc1nc(Cl)c(Cl)cc1Cl | inactive | inactive | – | inactive | inactive | – | -1.37%
19 | O=C(O)COc1ccccc1 | inactive | inactive | inactive | inactive | inactive | inactive | -3.8%
20 | O=S(=O)(O)C(F)(F)C(F)(F)C(F)(F)C(F)(F)C(F)(F)C(F)(F)C(F)(F)C(F)(F)F | inactive | inactive | inactive | inactive | inactive | – | 2.44% and 1.44%
21 | C=CC(=O)NCNC(=O)C=C | inactive | inactive | inactive | inactive | inactive | – | 1.16% and 0.492%
22 | CCCCC(CC)COC(=O)c1ccccc1C(=O)OCC(CC)CCCC (stereo not given) | – | inactive | – | inactive | – | – | –
23 | O=S(=O)(O)C(F)(F)C(F)(F)C(F)(F)C(F)(F)F | inactive | inactive | – | inactive | inactive | – | -0.463% and -1.11%
24 | Nc1ccc(Cl)cc1 | inactive | inactive | inactive | inactive | inactive | – | 3.79%
25 | CCOCCOC(C)=O | inactive | inactive | inactive | inactive | inactive | – | -2.9%
26 | C1CCC(NC2CCCCC2)CC1 | inactive | inactive | inactive | inactive | inactive | inactive | -4% and -4.51% and -0.383%
